The record followed here is article PMC7862700, “An all-to-all approach to the identification of sequence-specific readers for epigenetic DNA modifications on cytosine”.

What all share (experiment): DAPPL (digital affinity profiling via proximity ligation, sequencing); 10 mM Tris-HCl pH 7.5, 50 mM NaCl, 1 mM DTT, 4% glycerol, room temperature, 30 min; GST-TFs on glutathione beads, 16-mer random dsDNA library, 0.1% formaldehyde crosslink after washing; high values mean tight binding
Holding throughout (details): protein: recombinant; tags: N-terminal GST; dsDNA, one strand shown

Experiment [1] concerns the target T1, FLI1 (Homo sapiens, UniProt Q01543 1-452).
T1 sequence: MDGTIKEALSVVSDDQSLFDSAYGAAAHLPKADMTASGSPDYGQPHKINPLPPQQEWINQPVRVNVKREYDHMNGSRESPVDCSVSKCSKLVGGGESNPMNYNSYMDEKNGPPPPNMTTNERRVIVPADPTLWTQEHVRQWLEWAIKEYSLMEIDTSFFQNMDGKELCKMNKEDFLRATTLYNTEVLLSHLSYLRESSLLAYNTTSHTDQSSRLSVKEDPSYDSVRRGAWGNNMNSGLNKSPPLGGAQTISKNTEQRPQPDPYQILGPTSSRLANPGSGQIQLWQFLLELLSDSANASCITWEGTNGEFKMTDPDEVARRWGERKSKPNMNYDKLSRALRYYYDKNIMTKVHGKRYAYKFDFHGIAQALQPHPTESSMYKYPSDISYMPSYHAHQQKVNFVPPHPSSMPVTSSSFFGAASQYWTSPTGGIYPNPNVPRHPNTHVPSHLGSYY
Summed up: (§1)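 Sequencing on an Illumina NextSeq500 followed washing, crosslinking with 0.1% formaldehyde, proximity ligation (BsaI/T4 ligase, 1 h, 37 °C) and PCR amplification of pools that had been incubated for 30 min at room temperature with 200 nmole of a random double-stranded 16-mer DNA library in Tris/NaCl/DTT/glycerol buffer. Each pool held DNA-barcoded human transcription factors, expressed in yeast as GST fusions and captured on glutathione beads, plus a tag-only sample. Binding signal is a hexamer's read frequency for a factor divided by its frequency in the tag-only sample.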

Experiment [2] has as its target T2, ELK1 (Homo sapiens, UniProt P19419 1-428).
T2 sequence: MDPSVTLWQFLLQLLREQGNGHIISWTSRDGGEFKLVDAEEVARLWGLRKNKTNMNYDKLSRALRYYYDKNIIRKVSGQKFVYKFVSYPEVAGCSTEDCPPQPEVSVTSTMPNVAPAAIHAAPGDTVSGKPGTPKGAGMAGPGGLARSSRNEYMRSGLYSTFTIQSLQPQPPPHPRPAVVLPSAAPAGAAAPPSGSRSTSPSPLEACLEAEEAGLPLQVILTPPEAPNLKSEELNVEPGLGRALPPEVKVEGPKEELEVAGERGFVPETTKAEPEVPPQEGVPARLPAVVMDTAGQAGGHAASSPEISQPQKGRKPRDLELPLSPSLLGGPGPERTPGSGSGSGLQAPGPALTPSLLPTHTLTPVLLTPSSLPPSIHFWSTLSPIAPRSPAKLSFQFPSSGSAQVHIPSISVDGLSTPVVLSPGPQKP
A digest of the protocol: as §1

In experiment [3] the target is T3, GABPA (Homo sapiens, UniProt Q06546 1-454).
T3 sequence: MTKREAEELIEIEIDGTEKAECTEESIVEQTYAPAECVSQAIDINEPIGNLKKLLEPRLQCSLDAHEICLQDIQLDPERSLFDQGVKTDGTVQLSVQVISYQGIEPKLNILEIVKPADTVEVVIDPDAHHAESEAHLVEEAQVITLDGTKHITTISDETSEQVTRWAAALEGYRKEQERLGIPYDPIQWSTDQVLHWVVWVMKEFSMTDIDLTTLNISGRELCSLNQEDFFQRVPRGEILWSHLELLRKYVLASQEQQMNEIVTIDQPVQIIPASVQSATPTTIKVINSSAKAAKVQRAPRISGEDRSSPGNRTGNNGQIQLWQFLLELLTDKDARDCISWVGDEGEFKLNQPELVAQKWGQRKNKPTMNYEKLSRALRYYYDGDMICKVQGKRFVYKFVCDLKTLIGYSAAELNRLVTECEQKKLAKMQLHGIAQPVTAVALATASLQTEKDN
Summed up:
as §1

Experiment [4] has as its target ELF1 (Homo sapiens, UniProt P32519 1-619). Summed up:
as §1

The target in experiment [5] is T4, EHF (Homo sapiens, UniProt Q9NZC4 1-300).
T4 sequence: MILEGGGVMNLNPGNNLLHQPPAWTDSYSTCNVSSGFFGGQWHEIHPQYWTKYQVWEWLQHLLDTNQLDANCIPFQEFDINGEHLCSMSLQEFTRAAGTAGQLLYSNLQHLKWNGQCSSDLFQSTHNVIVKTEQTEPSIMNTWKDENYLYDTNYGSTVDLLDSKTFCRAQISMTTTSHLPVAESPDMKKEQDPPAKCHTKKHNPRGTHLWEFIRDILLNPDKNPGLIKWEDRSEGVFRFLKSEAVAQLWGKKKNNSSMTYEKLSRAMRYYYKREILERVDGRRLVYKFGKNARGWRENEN
Summed up:
as §1

In experiment [6] the target is SPI1 (Homo sapiens, UniProt P17947 1-270). A digest of the protocol: as §1
Experiment [7] has as its target SPIB (Homo sapiens, UniProt Q01892 1-262). Summed up: as §1
The target of experiment [8] is T5, ELK3 (Homo sapiens, UniProt P41970 1-407).
T5 sequence: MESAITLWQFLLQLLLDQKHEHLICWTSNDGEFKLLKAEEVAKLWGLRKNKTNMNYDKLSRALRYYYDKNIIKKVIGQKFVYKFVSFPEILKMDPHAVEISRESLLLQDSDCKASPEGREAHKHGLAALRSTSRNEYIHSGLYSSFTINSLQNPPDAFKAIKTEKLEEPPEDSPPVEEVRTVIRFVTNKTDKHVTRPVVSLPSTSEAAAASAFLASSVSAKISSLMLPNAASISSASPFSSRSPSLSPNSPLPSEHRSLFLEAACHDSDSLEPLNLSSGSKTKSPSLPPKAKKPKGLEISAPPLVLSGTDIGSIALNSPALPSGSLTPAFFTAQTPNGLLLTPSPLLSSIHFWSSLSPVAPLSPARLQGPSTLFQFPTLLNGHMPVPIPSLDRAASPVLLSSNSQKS
Summed up: as §1

Experiment [9] has as its target T6, FEV (Homo sapiens, UniProt Q99581 1-238).
T6 sequence: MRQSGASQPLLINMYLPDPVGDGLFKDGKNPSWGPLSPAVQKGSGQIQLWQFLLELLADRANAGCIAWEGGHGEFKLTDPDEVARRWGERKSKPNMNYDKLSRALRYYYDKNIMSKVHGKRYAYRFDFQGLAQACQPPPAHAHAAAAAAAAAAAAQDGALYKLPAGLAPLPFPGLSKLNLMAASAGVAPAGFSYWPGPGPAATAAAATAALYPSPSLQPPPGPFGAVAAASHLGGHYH
A digest of the protocol:
as §1

The target of experiment [10] is ETV5 (Homo sapiens, UniProt P41161 1-510). Summed up:
as §1

In experiment [11] the target is T7, SPIC (Homo sapiens, UniProt Q8N5J4 1-248).
T7 sequence: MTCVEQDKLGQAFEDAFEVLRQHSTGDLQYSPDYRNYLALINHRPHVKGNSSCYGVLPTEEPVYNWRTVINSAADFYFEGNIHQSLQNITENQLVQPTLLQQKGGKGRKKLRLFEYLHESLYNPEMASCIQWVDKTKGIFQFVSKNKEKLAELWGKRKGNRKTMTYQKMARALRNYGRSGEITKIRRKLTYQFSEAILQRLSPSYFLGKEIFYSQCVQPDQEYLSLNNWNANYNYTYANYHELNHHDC
Summed up: as §1

The target in experiment [12] is ELF4 (Homo sapiens, UniProt Q99607 1-663). A digest of the protocol:
as §1

Experiment [13] deals with T8, ELK4 (Homo sapiens, UniProt P28324-2 1-405).
T8 sequence: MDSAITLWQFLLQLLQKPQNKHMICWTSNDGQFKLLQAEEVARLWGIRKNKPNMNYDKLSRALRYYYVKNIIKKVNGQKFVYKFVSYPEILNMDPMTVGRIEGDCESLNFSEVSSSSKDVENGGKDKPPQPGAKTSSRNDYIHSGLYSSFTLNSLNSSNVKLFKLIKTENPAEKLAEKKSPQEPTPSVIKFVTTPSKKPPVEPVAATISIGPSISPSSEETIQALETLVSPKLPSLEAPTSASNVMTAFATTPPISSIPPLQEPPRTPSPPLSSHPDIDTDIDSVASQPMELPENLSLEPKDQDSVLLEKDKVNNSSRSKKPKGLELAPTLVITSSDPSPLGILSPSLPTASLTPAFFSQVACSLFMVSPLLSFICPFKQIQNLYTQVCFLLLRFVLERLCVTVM
A digest of the protocol:
as §1

Experiment [14] addresses T9, ETV2 (Homo sapiens, UniProt O00321 1-342).
T9 sequence: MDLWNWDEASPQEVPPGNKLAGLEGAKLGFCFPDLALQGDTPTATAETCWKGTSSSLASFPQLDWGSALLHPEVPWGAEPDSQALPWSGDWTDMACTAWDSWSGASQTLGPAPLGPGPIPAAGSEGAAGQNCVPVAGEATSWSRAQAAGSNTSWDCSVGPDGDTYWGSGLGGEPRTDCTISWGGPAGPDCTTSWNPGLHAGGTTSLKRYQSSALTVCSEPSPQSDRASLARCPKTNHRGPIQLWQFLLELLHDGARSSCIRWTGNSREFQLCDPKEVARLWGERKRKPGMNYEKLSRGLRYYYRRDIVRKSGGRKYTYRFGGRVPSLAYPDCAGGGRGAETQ
A digest of the protocol: as §1

Experiment [15] has as its target T10, ELF3 (Homo sapiens, UniProt P78545 1-371).
T10 sequence: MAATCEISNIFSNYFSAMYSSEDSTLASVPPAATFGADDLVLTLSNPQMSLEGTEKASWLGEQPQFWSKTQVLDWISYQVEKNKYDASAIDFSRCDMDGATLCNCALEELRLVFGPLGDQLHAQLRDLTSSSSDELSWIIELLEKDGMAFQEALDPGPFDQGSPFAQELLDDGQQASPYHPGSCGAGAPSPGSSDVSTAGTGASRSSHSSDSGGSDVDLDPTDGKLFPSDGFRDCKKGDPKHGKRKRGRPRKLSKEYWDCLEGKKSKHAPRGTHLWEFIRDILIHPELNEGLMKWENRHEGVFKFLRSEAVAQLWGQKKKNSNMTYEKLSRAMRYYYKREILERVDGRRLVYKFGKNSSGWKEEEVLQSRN
A digest of the protocol:
as §1

Experiment [16] has as its target ETV1 (Homo sapiens, UniProt P50549 1-477). Summed up:
as §1

ELF4, sequence (Q99607 whole entry): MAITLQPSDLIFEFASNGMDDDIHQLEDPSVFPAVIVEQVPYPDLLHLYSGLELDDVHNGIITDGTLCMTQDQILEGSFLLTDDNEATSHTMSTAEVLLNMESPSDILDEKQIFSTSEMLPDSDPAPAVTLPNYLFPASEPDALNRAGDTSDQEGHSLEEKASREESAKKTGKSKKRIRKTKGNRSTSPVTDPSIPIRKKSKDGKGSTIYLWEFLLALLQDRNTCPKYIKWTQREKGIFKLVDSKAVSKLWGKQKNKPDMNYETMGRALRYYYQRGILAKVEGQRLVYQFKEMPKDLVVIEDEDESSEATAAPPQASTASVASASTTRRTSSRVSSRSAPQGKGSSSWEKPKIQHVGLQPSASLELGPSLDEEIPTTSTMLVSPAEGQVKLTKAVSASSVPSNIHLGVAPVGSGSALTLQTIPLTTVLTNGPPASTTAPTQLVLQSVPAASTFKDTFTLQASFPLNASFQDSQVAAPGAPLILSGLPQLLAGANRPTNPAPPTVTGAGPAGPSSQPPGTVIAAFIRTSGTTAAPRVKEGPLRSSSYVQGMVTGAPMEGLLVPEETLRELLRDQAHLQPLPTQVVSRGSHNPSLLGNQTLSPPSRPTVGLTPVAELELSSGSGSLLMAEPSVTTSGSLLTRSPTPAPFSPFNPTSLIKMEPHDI
ELF1, sequence (P32519 whole entry): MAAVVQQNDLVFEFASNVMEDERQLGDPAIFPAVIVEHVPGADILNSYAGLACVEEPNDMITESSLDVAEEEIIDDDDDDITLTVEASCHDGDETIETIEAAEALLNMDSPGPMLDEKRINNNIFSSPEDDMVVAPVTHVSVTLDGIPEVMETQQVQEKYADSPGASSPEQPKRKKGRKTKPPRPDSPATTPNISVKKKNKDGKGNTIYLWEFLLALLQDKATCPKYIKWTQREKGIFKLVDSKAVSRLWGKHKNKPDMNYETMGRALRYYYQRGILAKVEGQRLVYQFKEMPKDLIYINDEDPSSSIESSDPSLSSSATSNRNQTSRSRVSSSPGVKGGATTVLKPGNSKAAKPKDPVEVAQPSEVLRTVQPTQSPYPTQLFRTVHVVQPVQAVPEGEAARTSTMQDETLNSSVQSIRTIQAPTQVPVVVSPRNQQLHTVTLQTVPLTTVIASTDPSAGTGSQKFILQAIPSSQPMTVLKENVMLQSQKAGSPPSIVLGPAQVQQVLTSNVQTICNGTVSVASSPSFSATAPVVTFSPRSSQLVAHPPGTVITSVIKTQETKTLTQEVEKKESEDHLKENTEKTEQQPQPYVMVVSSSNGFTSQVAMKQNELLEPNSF
SPIB, sequence (Q01892 whole entry): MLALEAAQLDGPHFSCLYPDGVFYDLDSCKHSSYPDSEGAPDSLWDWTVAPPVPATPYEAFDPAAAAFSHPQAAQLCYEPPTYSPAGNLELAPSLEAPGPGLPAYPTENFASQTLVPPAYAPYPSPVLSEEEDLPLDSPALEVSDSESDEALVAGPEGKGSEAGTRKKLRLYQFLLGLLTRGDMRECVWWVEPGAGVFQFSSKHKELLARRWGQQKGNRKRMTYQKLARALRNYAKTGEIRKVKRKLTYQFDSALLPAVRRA
ETV1, sequence (P50549 whole entry): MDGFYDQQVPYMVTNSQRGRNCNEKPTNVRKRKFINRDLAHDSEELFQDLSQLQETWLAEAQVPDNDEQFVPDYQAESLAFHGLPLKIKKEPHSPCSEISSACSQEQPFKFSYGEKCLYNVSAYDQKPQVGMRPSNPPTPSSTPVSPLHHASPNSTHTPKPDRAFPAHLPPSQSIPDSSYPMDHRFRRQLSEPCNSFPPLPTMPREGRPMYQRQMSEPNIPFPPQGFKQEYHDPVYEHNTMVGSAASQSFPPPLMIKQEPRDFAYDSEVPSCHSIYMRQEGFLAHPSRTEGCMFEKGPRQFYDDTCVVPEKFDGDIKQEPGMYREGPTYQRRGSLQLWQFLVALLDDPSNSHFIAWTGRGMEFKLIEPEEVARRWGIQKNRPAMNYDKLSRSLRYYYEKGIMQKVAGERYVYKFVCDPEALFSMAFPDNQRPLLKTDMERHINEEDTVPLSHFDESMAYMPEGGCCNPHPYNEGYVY
ETV5, sequence (P41161 whole entry): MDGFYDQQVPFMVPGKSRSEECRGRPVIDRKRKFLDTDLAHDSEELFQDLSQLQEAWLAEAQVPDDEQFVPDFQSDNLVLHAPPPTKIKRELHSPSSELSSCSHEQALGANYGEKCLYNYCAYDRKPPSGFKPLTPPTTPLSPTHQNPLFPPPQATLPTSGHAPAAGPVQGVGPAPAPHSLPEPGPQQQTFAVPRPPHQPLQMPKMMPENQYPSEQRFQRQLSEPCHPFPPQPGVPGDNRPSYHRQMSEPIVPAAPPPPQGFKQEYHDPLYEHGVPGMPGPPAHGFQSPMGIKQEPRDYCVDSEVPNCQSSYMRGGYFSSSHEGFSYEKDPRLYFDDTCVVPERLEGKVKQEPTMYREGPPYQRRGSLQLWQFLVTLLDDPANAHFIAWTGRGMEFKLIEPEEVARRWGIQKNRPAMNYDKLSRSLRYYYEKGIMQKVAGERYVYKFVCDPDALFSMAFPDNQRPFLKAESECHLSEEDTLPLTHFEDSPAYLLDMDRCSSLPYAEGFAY

On to GTAGCA, for which the binding signal is 1.03 fold enrichment (6-mer frequency, TF over GST control) in experiment [1]; 1.1 fold enrichment (6-mer frequency, TF over GST control) in experiment [2]; 1.15 fold enrichment (6-mer frequency, TF over GST control) in experiment [3]; 1.16 fold enrichment (6-mer frequency, TF over GST control) in experiment [4]; 1.1 fold enrichment (6-mer frequency, TF over GST control) in [5]; 1.08 fold enrichment (6-mer frequency, TF over GST control) in [6]. Besides, the binding signal in experiment [7] was 1.03 fold enrichment (6-mer frequency, TF over GST control); in experiment [8], 1.11 fold enrichment (6-mer frequency, TF over GST control); in [9], 1.07 fold enrichment (6-mer frequency, TF over GST control); in experiment [10], 1.13 fold enrichment (6-mer frequency, TF over GST control); in [11], 1.16 fold enrichment (6-mer frequency, TF over GST control); in experiment [12], 1.07 fold enrichment (6-mer frequency, TF over GST control). For the same sequence, the binding signal in experiment [13] was 1.06 fold enrichment (6-mer frequency, TF over GST control); in experiment [14] it was 1.11 fold enrichment (6-mer frequency, TF over GST control); in experiment [15], 1.01 fold enrichment (6-mer frequency, TF over GST control); in experiment [16], 1.11 fold enrichment (6-mer frequency, TF over GST control).
